CYP2C9 act – increases human cytochrome P450 2C9 activity. activation factor at 5 µM. hit rate 1.4% among 96,000. recombinant CYP2C9, luciferin-H conversion, luminescence; active compounds read high; factor 1 = untreated enzyme, 0 = blocked;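 active means activation factor of 2 or more for CYP2C9 at a 5 µM dose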;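 further: 0 = sulfaphenazole-blocked wells and 1 = vehicle-only wells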
Target sequence (P11712 whole entry, looked up): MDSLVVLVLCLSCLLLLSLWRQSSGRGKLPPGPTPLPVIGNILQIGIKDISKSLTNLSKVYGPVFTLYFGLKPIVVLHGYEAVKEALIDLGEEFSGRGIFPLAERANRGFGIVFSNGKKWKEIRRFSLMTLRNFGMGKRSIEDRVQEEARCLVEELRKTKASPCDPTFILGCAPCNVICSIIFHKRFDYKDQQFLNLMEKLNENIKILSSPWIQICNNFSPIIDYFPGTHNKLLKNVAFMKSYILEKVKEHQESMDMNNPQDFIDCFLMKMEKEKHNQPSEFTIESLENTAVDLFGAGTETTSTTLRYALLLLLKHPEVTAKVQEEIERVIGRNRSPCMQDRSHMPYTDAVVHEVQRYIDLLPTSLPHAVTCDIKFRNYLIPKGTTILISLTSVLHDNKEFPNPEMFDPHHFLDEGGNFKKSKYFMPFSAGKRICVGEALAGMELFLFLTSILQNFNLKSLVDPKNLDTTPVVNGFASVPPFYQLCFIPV
CYP2C9 inhib – inhibitors of human CYP2C9; P11712; hit rate 20% among 96,000; CYP2C9 Supersomes, luciferin-H conversion, luminescence; inhibition, % at 5 µM; AID 777;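 active means blocking of liver enzyme CYP2C9 beyond about 50% at 5 µM, limit read from the data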
CYP2C19 activ – increases human CYP2C19 enzyme activity; P33261; recombinant CYP2C19, luciferin-H EGE luminescence; active compounds read high; 0 = fully inhibited enzyme, 1 = untreated enzyme; activation factor at 5 µM; 96,000 tested, under 10 active; AID 1025;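 active means activation factor of at least 2 at 5 µM in the primary screen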;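 further: 0 = wells with 2.5 mM tranylcypromine and 1 = vehicle-only wells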
Mac1 fbg enh – enhancers of human CD11b/CD18 binding to fibrinogen; P05107+P11215; K562 CD11b/CD18 adhesion to fibrinogen, ATPlite luminescence; activation, % at 10 µM; hit rate 0.07% among 93,000; AID 1499;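 active means 10 µM primary screen giving 50% or more activity, confirmed by 40% or more on retest at that dose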
Mac1 fbg inh – inhibitors of human CD11b/CD18 binding to fibrinogen | P05107+P11215 | K562 CD11b/CD18 adhesion to fibrinogen, ATPlite luminescence; Mn2+ added to activate the integrin | inhibition, % at 10 µM | hit rate 0.54% among 93,000 | AID 1497;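 active means primary inhibition of 50% or more at 10 µM, then 40% or more on retest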
CYP2C19 inh – blocks human cytochrome P450 2C19; P33261; CYP2C19 Supersomes, luciferin-H EGE luminescence, 30 min; inhibition, % at 5 µM; hit rate 21% among 96,000; AID 778;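 active means CYP2C19 inhibition above a set limit at 5 µM in the primary screen, cut at about 50% in these data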;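 further: plate controls were negative control wells for no effect and 2.5 mM tranylcypromine positive control for full effect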
The depositor's hits bear a star; x = not tested or not shown. In the library only some 28% were active in any assay of this set; here they are far more common.

SMILES	CYP2C9 act	CYP2C9 inhib	CYP2C19 activ	Mac1 fbg enh	Mac1 fbg inh	CYP2C19 inh
CSCCC(NC(C)=O)C(=O)Oc1ccc2c3c(c(=O)oc2c1)CCCC3 (stereo not drawn)	2.8*	-181	0.8	-2	4	15
CCn1cc(C(=O)OCC(=O)Nc2cccc(S(=O)(=O)N3CCOCC3)c2)c(=O)c2ccc(C)nc21	0.3	67*	0.6	-1	2	37
CCOC(=O)CCSc1nnc(-c2cccnc2)n1-c1ccccc1OC	0.8	22	0.5	-2	-12	54*
CCC1CCCCN1C(=O)CCCOc1ccccc1 (stereo not drawn)	0.9	9	0.5	3	4	50*
COCCCn1c(SCC(=O)n2c(C)c(C)c3ccccc32)nnc1-c1ccoc1C	1.4	-38	0.1	2	-24	89*
Cc1ccc(OCC(=O)NCc2cccs2)cc1	0.9	13	0.3	-2	12	71*
CC(C)CC1NC(=O)N(CC(=O)N2CCN(S(=O)(=O)c3ccccc3)CC2)C1=O (stereo not drawn)	1	-2	1	x	x	-3
CCOc1ncccc1C(=O)OCC(=O)NCCc1ccc(OC)cc1	0.4	58*	0.2	-3	-7	81*
O=C(c1ccc(F)cc1)C(CN1CCOCC1)c1ccccc1 (stereo not drawn)	0.9	12	0.4	2	10	59*
C=CCN(C(=O)COc1ccccc1)c1nnc(-c2ccncc2)s1	0.5	52*	0.1	1	-13	87*
CCOc1ccc(-c2nnn(CC(=O)c3cc(OC)ccc3OC)n2)cc1	1.6	-57	0.9	5	-6	12
O=C(Oc1c(Cl)cc(Cl)c2cccnc12)N1CCCCC1	0.5	54*	0.4	-2	-14	64*
CCN(CC)CC#CCC(C)(c1ccccc1)c1ccccc1	0.3	72*	0.1	x	x	94*
Cc1ccc2nc(NC(=O)CCn3c(=O)sc4ccccc43)sc2c1	0.4	58*	1.2	1	-7	-18
COc1cc(S(=O)(=O)NCC2COCCO2)ccc1-n1cnnn1 (stereo not drawn)	0.9	8	0.7	0	1	28
Cc1cc(Nc2ccc(F)cc2C)n2nc(C)nc2n1	1.1	-13	1.2	-3	-9	-19
CCCc1cc(N2CCN(c3ccccn3)CC2)n2nc(C)c(-c3ccccc3)c2n1	0.5	54*	0.8	-4	7	19
Cn1c(NC(=O)c2ccccc2)c(-c2ccccn2)c(=O)c2ccccc21	0.7	28	1.1	1	2	-11
CCOC(=O)c1c(C)[nH]c(C(=O)COC(=O)c2cn(CC)c3nc(C)ccc3c2=O)c1C	0.8	22	0.7	-5	-23	31
Cc1cc2c(cc(C(=O)OC(C(=O)NCc3ccco3)C(C)C)n2C)o1 (stereo not drawn)	0.5	47	0.3	8	-2	66*
COc1cccc(N(CC(=O)Nc2ccc3c(c2)OCO3)S(=O)(=O)c2ccccc2)c1	0.3	71*	0.9	0	-4	7
CC(=O)c1sc2nc(-c3cccs3)cc(C(F)(F)F)c2c1N	0.3	67*	0.4	2	5	58*
COc1cc(-c2nnc3sc(Cc4ccccc4)nn23)cc(OC)c1OC	0.5	52*	0.6	1	-1	43
CCn1nnnc1SCC(=O)Nc1cc(OC)cc(OC)c1	1	4	1	-8	0	3
Cc1ccnc(NC(=O)c2ccc(COc3ccc(Cl)cc3)o2)c1	0.7	25	0.9	1	17	8
SMILES	CYP2C9 act	CYP2C9 inhib	CYP2C19 activ	Mac1 fbg enh	Mac1 fbg inh	CYP2C19 inh
CCC1(C)Cc2ccccc2-c2c1c(=O)n(Cc1ccccc1)c1nnnn21 (stereo not drawn)	0.7	34	0.6	-1	12	41
Cc1cc(C)cc(-n2nnnc2SCC(=O)Nc2nc(-c3ccc(Cl)cc3)cs2)c1	1.6	-59	1	11	1	4
N#Cc1cccc(-c2cn(S(=O)(=O)c3ccc(Cl)cc3)nc2N)c1	0.6	39	0.9	0	-18	11
Nc1ccccc1C#Cc1ccccc1	0.8	18	0.5	x	x	53*
Cc1cc(C)c(NC(=O)Cn2cc3c(n2)CCCC3)c(C)c1	1.1	-11	0.9	-5	-8	8
CCOC(=O)c1oc2ccccc2c1NC(=O)c1cccc(OC)c1	0.7	28	0.8	-4	7	17
CCOc1ccc(N(CC(=O)NCc2cccs2)S(=O)(=O)c2c(C)noc2C)cc1	0.3	69*	0.1	-3	-7	86*
Cc1csc(SCC(=O)Nc2nc3ccccc3s2)n1	0.1	94*	0.1	-3	5	92*
O=C(O)c1ccc(F)c(S(=O)(=O)Nc2ccccc2Cl)c1	1	-2	1	-6	2	1
NC(=O)NOCc1ncc(C(F)(F)F)cc1Cl	1	-1	1	-1	-8	3
CC(=O)Nc1ccc(OCC(O)CN2C(C)(C)CC(O)CC2(C)C)cc1 (stereo not drawn)	x	x	x	2	-6	x
O=S(=O)(NCCSc1nnc(-c2ccco2)n1-c1ccccc1)c1ccccc1	0.2	83*	0.2	-1	-16	76*
Cc1ccc(-c2cc(C(=O)Nc3ccc4c(c3)OCCO4)c3ccccc3n2)cc1	0.2	76*	0.8	-1	5	23
Cc1ccc(-c2nc(CS(=O)CC(=O)NCCCN3CC(C)CC(C)C3)c(C)o2)cc1 (stereo not drawn)	0.9	7	0.9	7	-6	5
CCOC(=O)Cc1csc(SCC(=O)Nc2cccc(C#N)c2)n1	0.2	80*	0.3	-1	-11	66*
Cc1cccc(Oc2sc(C(=O)c3ccccc3)c(N)c2C#N)c1	0.5	47	0.4	x	x	61*
CS(=O)(=O)N(CC(=O)NC1CCCCC1)Cc1ccc(Cl)cc1	1.2	-17	0.8	-1	1	23
CCCNS(=O)(=O)c1ccc(OCC(=O)Nc2ccc3c(c2)OCCO3)cc1	0.3	70*	0.9	-4	10	11
O=C(Nc1ccccc1O)c1ccccc1O	0.4	63*	1.3	-4	69*	-34
COc1ccccc1C(=O)NCC(=O)Nc1ccccc1	0.9	9	0.5	7	8	51*
O=S(=O)(Nc1cccc2c1ccc1cccn12)c1cccs1	0.4	59*	0.7	x	x	30
Cc1cc(C)cc(N(CC(=O)NCc2ccco2)S(=O)(=O)c2c(C)noc2C)c1	0.3	67*	0.2	-3	-13	82*

Compound activity as filed in PubChem BioAssay.
